MARV entry inh – qHTS for inhibitors of binding or entry into cells for Marburg Virus | Marburg virus pseudotyped entry inhibition, cell reporter | Potency, µM (highest dose often 37.8 µM), for inactives: top-dose activity change, negative = inhibition, usual class: inhibitors | 300,000 compounds, 1.8% hits | AID 540276, 2011; calls by dose curve; tested in HEK293 cells; note: potency is the fitted concentration of half-maximal effect
FMDV inh – High Throughput Screening for Foot and Mouth Disease Virus Antivirals; 410,000 compounds, 1.2% hits; AID 1159524, 2015; Potency, µM (top dose mostly 57.9 µM), without a hit: at the highest dose activity change, negative = inhibition, actives largely listed as inhibitors; FMDV antiviral cell-based qHTS; calls by dose curve; tested in HEK293T cells; note: read-out not given here; potency is the fitted concentration of half-maximal effect; nearly all actives have a fitted effect of over 45% in size
Giardia FBPA inh-1 – qHTS Assay for Inhibitors of Fructose-1,6-bisphosphate Aldolase from Giardia Lamblia; purified Giardia FBPA; Potency, µM (top dose mostly 59.6 µM), for inactives: top-dose activity, negative = inhibition, actives largely listed as inhibitors; 290,000 compounds, 0.71% hits; note: potency is the fitted concentration of half-maximal effect; nearly all actives have a fitted effect of over 55% in size
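Giardia FBPA (40 nM reagent) was preincubated 10 min at RT with compound (up to 57.5 uM final), then substrate plus GAPDH/TPI/NAD/arsenate coupling system with diaphorase/resazurin was added; resorufin fluorescence (525/598 nm) was read after 20 min.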
HCMV antiviral – qHTS Assay for inhibitors of the human cytomegalovirus (HCMV); HFF cells, HCMV-luciferase reporter, 72 h; hits give low values; activity change, negative = inhibition, % at 57.5 µM; 410,000 compounds, 4.5% hits; AID 1259415, 2018; in the data active = activity change below about -60%; inconclusive = no clear call, values can overlap the other calls; inactive = above about -39%
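Luciferase read-out from HCMV-luciferase-infected HFFs (MOI 1 PFU/cell) 72 h post infection at 37C; compounds added after 16 h cell attachment; activity normalized between buffer-only basal and Salinomycin (10uM) inhibitor controls.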
HCV inhibitor – qHTS Assay for Inhibitors of Hepatitis C Virus (HCV); Potency, µM (top dose mostly 41.8 µM), for inactives: at the top dose activity change, negative = inhibition, actives largely listed as inhibitors; Huh7.5.1 HCVcc-Cre infection, luciferase reporter, 44 h; AID 651820, 2012; 340,000 compounds, 3.4% hits; note: potency is the fitted concentration of half-maximal effect
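Antiviral activity was scored by luciferase reporter output from cells infected with HCVcc-Cre (~0.5 moi) in presence of compound, 44 h infection period, cells seeded 1,000/well 4 h prior.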
LASV entry inh – qHTS for Inhibitors of binding or entry into cells for Lassa Virus | Potency, µM (top dose mostly 37.9 µM), without a hit: at the top dose activity change, negative = inhibition, hits mostly inhibitors | 300,000 compounds, 1.2% hits | Lassa virus pseudotype entry inhibition, cell reporter | AID 540256, 2011; calls by dose curve; tested in HEK293 cells; note: potency is the fitted concentration of half-maximal effect; nearly all actives have a fitted effect of over 50% in size
Giardia growth – qHTS Assay for Inhibitors of Fructose-1,6-bisphosphate Aldolase from Giardia Lamblia: Giardia lamblia growth inhibition; Giardia lamblia trophozoite growth inhibition; shares compounds with Giardia FBPA inh-1; Potency, µM (highest dose often 57.5 µM), for the others: at the top dose activity change, negative = inhibition, actives largely listed as inhibitors; 1,500 compounds, 5% hits;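 note: potency is the fitted concentration of half-maximal effect; trophozoites exposed to compound for 48 h at 37 °C; nearly all actives have a fitted effect of over 70% in size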
Mammal cell tox – qHTS Assay for Inhibitors of Fructose-1,6-bisphosphate Aldolase from Giardia Lamblia: Mammalian cellular toxicity; Potency, µM (titrated, usually from 57.5 µM), without a hit: at the top dose viability change, negative = toxicity, actives largely listed as inhibitors; mammalian cell viability counter-screen, qHTS; shares compounds with Giardia FBPA inh-1; 1,500 compounds, 4% hits;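 note: Chinese hamster ovary cells used as mammalian cytotoxicity surrogate; viability measured as cellular ATP by luminescence; potency is the fitted concentration of half-maximal effect; compound exposure lasted 48 h before reading; nearly all actives have a fitted effect of over 60% in size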
Giardia FBPA inh-2 – qHTS Assay for Inhibitors of Fructose-1,6-bisphosphate Aldolase from Giardia Lamblia: Primary screen confirmation. shares compounds with Giardia FBPA inh-1. purified Giardia aldolase enzyme activity, qHTS. Potency, µM (highest dose often 57.5 µM), for inactives: at the top dose activity change, negative = inhibition, hits mostly inhibitors. 1,500 compounds, 5% hits. AID 2787, 2010; note: potency is the fitted concentration of half-maximal effect; nearly all actives have a fitted effect of over 45% in size
Rabbit FBPA inh – qHTS Assay for Inhibitors of Fructose-1,6-bisphosphate Aldolase from Giardia Lamblia: Rabbit FBPA Selectivity; shares compounds with Giardia FBPA inh-1; Rabbit muscle FBPA enzyme inhibition, selectivity counter-screen; Potency, µM (titrated, usually from 57.5 µM), for inactives: at the highest dose activity, negative = inhibition, usual class: inhibitors; 1,500 compounds, 4% hits; note: potency is the fitted concentration of half-maximal effect; nearly all actives have a fitted effect of over 60% in size
Target sequence (P00883 whole entry, looked up): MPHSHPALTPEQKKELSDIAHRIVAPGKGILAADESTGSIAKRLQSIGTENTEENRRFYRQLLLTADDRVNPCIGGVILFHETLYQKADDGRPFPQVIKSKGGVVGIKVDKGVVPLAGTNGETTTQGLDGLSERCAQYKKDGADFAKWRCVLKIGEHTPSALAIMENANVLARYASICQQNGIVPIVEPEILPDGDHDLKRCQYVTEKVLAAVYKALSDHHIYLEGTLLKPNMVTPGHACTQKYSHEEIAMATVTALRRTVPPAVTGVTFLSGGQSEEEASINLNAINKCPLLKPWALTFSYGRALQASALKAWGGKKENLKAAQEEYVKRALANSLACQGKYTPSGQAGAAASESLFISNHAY
GAPDH counter – qHTS Assay for Inhibitors of Fructose-1,6-bisphosphate Aldolase from Giardia Lamblia: Coupling assay counterscreen confirmation; 1,500 compounds, 6% hits; GAPDH coupling enzyme counterscreen, biochemical, qHTS; shares compounds with Giardia FBPA inh-1; Potency, µM (doses to about 57.5 µM), for the others: at the highest dose activity change, negative = inhibition, hits mostly inhibitors; note: potency is the fitted concentration of half-maximal effect; nearly all actives have a fitted effect of over 55% in size
* hit, by the source's call; u = inconclusive; x = no result given; [ ] = another dose, or the depositor's remark. The list is not random: actives were taken first. Their share in the collection is about 8.3%. Unless noted, calls come from the whole dose curve; as a rule, active = well fitted curve in the direction sought with a large enough effect; inconclusive = small, poorly fitted or top-dose-only effect, or another doubt; inactive = no such curve, though single readings can be large; an effect the other way counts as inactive or inconclusive. % is set by controls: 0 for no effect and ±100 for the full control effect.

SMILES	MARV entry inh	FMDV inh	Giardia FBPA inh-1	HCMV antiviral	HCV inhibitor	LASV entry inh	Giardia growth	Mammal cell tox	Giardia FBPA inh-2	Rabbit FBPA inh	GAPDH counter
C=C(C)C(O)Cc1c(OC)ccc(C(=O)/C=C/c2ccc(O)cc2)c1O (centres undefined)	x	-2%	x	14	u	x	x	x	x	x	x
O=C(O)c1ccc(/C=N/Nc2ccc(Cl)nn2)cc1	8%[46.1 µM]	18%	25µM*	-13	19%	0%[46.1 µM]	u	4%	-15%	-15%	u
COc1cc(S(=O)(=O)NCCCN2CCOCC2)ccc1-n1cnnn1	20%[46.1 µM]	-6%	u	-24	5%	11%[46.1 µM]	x	x	x	x	x
C[N+](C)(C)CCCl	x	x	0%	x	x	x	x	x	x	x	x
Cc1ccc(/C=N/n2c(-c3ccccn3)n[nH]c2=S)o1	x	12%	11µM*	28	5%	x	-6%	6%	-6%	1%	2%
COc1cccc(NC(=O)CN(C)CC(=O)Nc2ccc(C)cc2Cl)c1	-3%[46.1 µM]	-6%	14µM*	0	-23%	-11%	-27%	16%	-2%	5%	6%
CSc1nc2ncc3c(n2n1)CC1c2ccccc2CCN1C3=O (centres undefined)	-1%	u	-5%	4	15%	-22%	x	x	x	x	x
O=C(Oc1ccc[nH]c1=O)c1cccc(Cl)c1	x	-14%	-18%	8	-1%	x	15%[38.3 µM]	10%	0.52µM*	u	33µM*
NC(=O)C1(N2CCCCC2)CCN(C(=S)Nc2ccc(S(N)(=O)=O)cc2)CC1	x	13%	7.9µM*	14	11%	x	87%	-3%	-23%	-15%	-20%
O=C1/C(=C/c2ccc(O)c(O)c2)SC(=S)N1Nc1ccccc1	u	4%	u	x	u	u	x	x	x	x	x
Cc1cc(NC(=O)CSc2nnc(C3COc4ccccc4O3)n2N)no1 (centres undefined)	x	-6%	20µM*	-19	3%	x	-25%	17%	-6%	3%	-1%
O=C(Nn1c(=S)[nH]c2ccccc2c1=O)c1ccncc1	20%	32%	16µM*	-5	13%	-5%	-8%	10%	0%	0%	1%
Cc1ccnc2nc(C(=O)Nc3nc(-c4ccccn4)cs3)nn12	-15%[46.1 µM]	16%	16µM*	-37	-21%	2%[46.1 µM]	u	-7%	6%	-17%	-8%
